# Sa RN4220 lethal = kills Staphylococcus aureus RN4220; S. aureus RN4220 growth, OD600, 16 h; inhibition, % (concentration not given with the values); 0.33% of 330,000 active; in the data active means inhibition above about 85%;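 further: plate controls were untreated cells for no effect and reference antibiotic for full effect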
# DUSP3 inh = inhibitors of human VHR1 phosphatase (DUSP3); P51452; recombinant VHR phosphatase, pNPP absorbance; inhibition, % at 13.3 µM; 0.52% of 290,000 active; AID 1654; in the data active means inhibition above about 50%
# Target sequence (P51452 whole entry, looked up): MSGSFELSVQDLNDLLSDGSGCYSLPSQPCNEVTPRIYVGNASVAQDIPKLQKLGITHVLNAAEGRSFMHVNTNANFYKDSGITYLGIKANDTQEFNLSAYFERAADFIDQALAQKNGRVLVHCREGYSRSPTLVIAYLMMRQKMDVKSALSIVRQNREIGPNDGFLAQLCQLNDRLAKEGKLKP
# Sa ugtP lethal = kills S. aureus RN4220 lacking UgtP. S. aureus RN4220 ugtP deletion, OD600 growth, 16 h. growth inhibition, % (concentration not given with the values). 0.54% of 330,000 active; in the data active means growth inhibition above about 68%;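 further: plate controls were untreated wells for no effect and antibiotic for full effect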
# CCHF vOTU inh = CCHFV vOTU protease inhibition; Pep-AMC fluorescence; inhibition, % at 11.5 µM; 0.55% of 370,000 active; AID 651958; in the data active means inhibition above about 30%; further: 0% = vehicle wells with enzyme and 100% = no enzyme wells
# SSB-PriA inh = inhibitors of Klebsiella pneumoniae PriA binding to SSB C-terminal tail; AlphaScreen SSBct-PriA binding, biotinylated peptide; inhibition, % at 33 µM; 0.6% of 430,000 active; in the data active means inhibition mostly above about 37%, no sharp cut-off; inactive means mostly below about 20%;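 further: plate controls were negative control peptide for no effect and reference peptide for full effect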
# An asterisk follows results filed as active; i = inactive; x = no result shown; ! = repeats disagree. In the library only some 1.5% were active in any assay of this set; here they are far more common.
SMILES,Sa RN4220 lethal,DUSP3 inh,Sa ugtP lethal,CCHF vOTU inh,SSB-PriA inh
CNc1cc(N2CCCCCC2)ccc1[N+](=O)[O-],4,19,8,-4,27
CCCc1nnsc1C(=O)Nc1nc2c(s1)CN(S(C)(=O)=O)CC2,x,x,x,x,-8
CC1=C(C(=O)OC(C)C)C2(O)C(=O)c3ccccc3C2(O)N1 (centres undefined),0,16,9,19,-13
COc1cccc(CNc2ccc3[nH]c(=O)[nH]c3c2)c1OCc1ccccc1,1,47,7,x,47*
Cc1ccccc1N1CCN(CC(=O)Nc2nc(C)c(C(=O)N(C)C)s2)CC1,4,-1,8,2,-1
COC(=O)N1CCc2ccc(NC(=O)c3csc(-c4ccccc4)n3)cc2C1,x,x,x,x,1
Cc1ccc(CC(=O)Nc2nnc(-c3ccco3)o2)c(C)c1,x,x,x,x,41*
COc1ccc(C2NC(=S)NC(C)=C2C(=O)NCc2ccccc2)cc1 (centres undefined),x,x,x,x,0
O=c1c2ccccc2n(Cc2nc(-c3ccc(Br)cc3)no2)c(=O)n1C[C@H]1CCCO1,x,x,x,x,-21
Cc1cccc(N2C(=O)c3cccc4c(N5CCCCC5)c([N+](=O)[O-])cc(c34)C2=O)c1C,x,-5,x,9,-22
COc1ccc(CC(=O)N(CCN2CCOCC2)c2nc3ccc(SC)cc3s2)cc1OC,x,x,x,x,29*
O=[N+]([O-])c1ccc(N2CCNCC2)c2ncccc12,x,-5,x,x,53*
O=C(Nc1nc(NC(=O)c2ccco2)n(-c2ccccc2)n1)c1ccccc1,92*,-6,76,7,-9
CN(C)CC(C)(C)CNC(=O)C1CCN(CCCc2ccccc2)CC1,2,55*,1,2,-6
Cc1cc(C(=O)Nc2nc(C(=O)NCCC3=CCCCC3)co2)no1,x,x,x,x,-4
CC(=O)c1ccc(NC(=O)CSc2nc(-c3ccccc3)c3ccccc3n2)cc1,x,x,x,x,-11
N#C/C(=C\c1ccc(N2CCOCC2)cc1)c1ccccc1,0,-7,11,6,-10
CCCCOCCCn1c(NS(=O)(=O)c2ccc(F)cc2)c(S(=O)(=O)c2ccc(C)cc2)c2nc3ccccc3nc21,x,x,x,x,67*
O=C(c1ccc(Cn2ccnc2)cc1)N1CCCC[C@H](c2ccc(F)cc2)C1,x,x,x,x,32*
CN1CCN(C(CNC(=O)NCc2ccccc2)c2ccsc2)CC1 (centres undefined),x,x,x,x,6
CC(=NN1CCN(Cc2ccc(Cl)cc2)CC1)c1ccc([N+](=O)[O-])cc1,3,x,-7,x,44*
CCOc1ccc(CC(=O)Nc2nc(-c3ccccc3)c(C(C)=O)s2)cc1,x,x,x,x,8
COc1ncccc1C(=O)NCC#CCOc1cccc(C(F)(F)F)c1,x,x,x,x,-21
COc1cccc(CNc2ccc3[nH]c(=O)[nH]c3c2)c1OCc1ccccc1Cl,2,8,-8,1,79*
CCCCCN(C(=O)CCc1cn(CCCCC)c2ccccc12)c1ccc(Oc2cccnc2)cc1,x,x,x,11,x
SMILES,Sa RN4220 lethal,DUSP3 inh,Sa ugtP lethal,CCHF vOTU inh,SSB-PriA inh
CC1(C)CC(NC(=O)Cc2ccc(Cl)cc2)CC(C)(C)N1,-4,53*,8,-9,-6
CCCC(=O)OCC(=O)Nc1ccc(Cl)cc1[N+](=O)[O-],x,x,x,x,78*
CCOc1ccccc1C(=O)NCCCCNC(=O)c1ccccc1OCC,4,x,10,-7,3
O=[N+]([O-])c1cc(S(=O)(=O)Nc2ccccc2)ccc1N1CCN(c2ccc(O)cc2)CC1,6,2,-8,4,43*
CC(=O)OCC1=C(C(=O)O)N2C(=O)C(NC(=O)C(C)Cn3nc(C)c(Cl)c3C)C2SC1 (centres undefined),100*,16,101*,-3,-5
Cc1cccc(NC(=O)[C@@H]2CCCN2C(=O)OC(C)(C)C)c1C,6,-2,6,2,-2
COC(=O)C1=C(c2cccc(OCc3ccccc3)c2)CC2CCC1N2C(=O)NCc1ccc(OC)cc1 (centres undefined),-10,x,7,x,x
S=C(NNc1ccnc2cc(Cl)ccc12)Nc1ccccc1Cl,-3,2,-5,-6,40*
COc1cccc(N2CC(O)Cn3c2nc2c3c(=O)[nH]c(=O)n2C)c1 (centres undefined),5,60*,3,-8,-1
CCn1c(=NC(=O)c2ccc(C#N)cc2)sc2cc(Br)ccc21,x,x,x,x,3
COC(=O)[C@]12C[C@H](CC(=O)NCc3cccc4ccccc34)C(=O)N(Cc3cccc4ccccc34)C1=C[C@H](C(C)(C)C)O[C@@H]2C,x,x,x,27,x
Cc1cccc(NS(=O)(=O)c2ccc(C)c(C(=O)NC3CCN(Cc4ccccc4)CC3)c2)c1,0,x,2,-14,47*
Cc1ccc(Cc2c(-c3cccc(Br)c3)nc3ccc(C)cn23)cc1,x,x,x,24,x
CCOC(=O)C1=C(Cc2ccc(OC)cc2)C(=O)c2ccccc2C1=O,35,6,18,x,14
Cc1ccc(NC(=O)Cn2cccc(-c3nc(-c4ccc(Cl)cc4)no3)c2=O)cc1F,x,x,x,x,-16
Oc1ccc(NCc2ccccc2OCc2ccccc2F)cc1,-4,0,-1,7,47
COc1ccc2nc(-c3ccccn3)[nH]c2c1,2,17,0,4,-6
CC(C)C(=O)Nc1cccc(NC(=S)NC(=O)c2ccc(Cl)cc2)c1,2,6,83*,7,0
Cc1cc(CN2CCN(CCC#N)CC2)c(O)c(C2(C)CCCCC2)c1,16,6,84*,7,4
O=C(Cn1c(-c2cccnc2)nc2ccccc21)Nc1ccc2c(c1)OCO2,x,x,x,x,4
CN1/C(=C/C(=S)NC(=O)C2(C)CC2(Cl)Cl)C(C)(C)c2ccccc21 (centres undefined),1,17,4,9,71*
Cc1cc(C(=O)NN=Cc2sc(N3CCOCC3)nc2-c2ccccc2)c(C)o1,94*,x,95*,x,-13
COC(=O)C1N2C(=O)[C@@H](NC(=O)COc3ccccc3)[C@H]2SC1(C)C (some centres undefined),x,x,x,-5,-16
Cn1nc(C(=O)N2CCC(S(=O)(=O)c3ccc(F)cc3)CC2)ccc1=O,x,x,x,x,0
COc1ccc(OC)c2sc(N(CCCn3ccnc3)C(=O)COc3ccccc3)nc12,x,x,x,x,73*
SMILES,Sa RN4220 lethal,DUSP3 inh,Sa ugtP lethal,CCHF vOTU inh,SSB-PriA inh
Cn1cccc1Cc1nnc(SCC(=O)Nc2ccc3c(c2)OCCO3)n1-c1ccc(Cl)cc1,x,x,x,x,80*
CC1CN(c2cc(-c3ccccc3)c3ccccc3n2)CC(C)O1 (centres undefined),2,-4,12,5,-71
ONC(=Nc1ccccc1)C(=Nc1ccccc1)NO,6,57*,-10,-6,4
Fc1ccc(NC(=S)N2CCCc3ccccc32)cc1,10,21,-1,-3,41*
O=C(c1ccc(Cl)s1)N(CCCn1ccnc1)c1nc2c(F)cccc2s1,x,x,x,x,38*
Cc1cccc(C=NNC(=O)c2ccc(Cl)cc2)c1O,93*,x,73,x,-10
CCOC(=O)CN1C(=O)CN(C(=O)c2ccccc2)C1=S,x,x,x,x,5

# Screening data deposited in PubChem BioAssay by several laboratories.
